# Test results reported in publication PMC13494018.
# A number with no mark means an inactive call. The rule behind the calls is not given here.
# Target: CD276, Q5ZPR3
# Sequence (Q5ZPR3 whole entry): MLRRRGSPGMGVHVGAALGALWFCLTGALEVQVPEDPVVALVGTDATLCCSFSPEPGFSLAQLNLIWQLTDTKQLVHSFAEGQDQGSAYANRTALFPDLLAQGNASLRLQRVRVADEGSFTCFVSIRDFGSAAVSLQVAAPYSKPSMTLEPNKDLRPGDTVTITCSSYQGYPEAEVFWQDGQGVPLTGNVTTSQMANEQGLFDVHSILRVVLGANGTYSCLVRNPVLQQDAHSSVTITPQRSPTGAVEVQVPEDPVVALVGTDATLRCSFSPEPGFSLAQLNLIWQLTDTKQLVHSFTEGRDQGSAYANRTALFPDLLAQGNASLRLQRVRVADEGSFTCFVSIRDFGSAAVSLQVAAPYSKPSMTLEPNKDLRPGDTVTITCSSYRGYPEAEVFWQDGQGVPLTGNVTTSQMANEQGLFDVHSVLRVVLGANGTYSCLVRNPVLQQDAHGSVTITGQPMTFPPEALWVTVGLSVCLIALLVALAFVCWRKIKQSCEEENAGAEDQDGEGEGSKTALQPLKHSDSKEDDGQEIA
row,Binder,binding in a display sort
1,design_619_5728adc2-0aea-404f-92dd-a4575c53f550_1117_dldesign_0_cycle1_af2pred (protein) SAAAAAAAGALAVEEAKRFAEEQLAYGKAEDPGVGMQAIATYANRKAVEYASDPATASAIVSIGVEAMEELARWRREREA,not found
2,design_619_5728adc2-0aea-404f-92dd-a4575c53f550_1124_dldesign_0_cycle1_af2pred (protein) ELEELRKEAEAKAAEARALAAEGAKYDPTAAALFNAALRFFEIAIRLAEEGGDPEEARAALDAGTTLLAAGRAVLAAAAAAAA,not found
3,design_619_5728adc2-0aea-404f-92dd-a4575c53f550_1162_dldesign_0_cycle1_af2pred (protein) SPVEQYAKAQADMLKEAAGVDDATAQAFADYIVANPALATQAGAMTVAIVRAADAARAAAAAAAAAAAAAAAA,not found
4,design_619_5728adc2-0aea-404f-92dd-a4575c53f550_1264_dldesign_0_cycle1_af2pred (protein) GEEAAKKAEKAVEALKQGAKEAAKGTPELAANTAKSYITMAKSIAKGAKRADGGEAAKKVEKKAKEAIAEAKKLAKAAA,not found
5,design_619_5728adc2-0aea-404f-92dd-a4575c53f550_1269_dldesign_0_cycle1_af2pred (protein) AKEEAKEKAKKLVEEAKKLAEAAIADPSQYPAQAAKMTKLAEEAAKLGKELDPEIFGEAAQEILRLLIQAAQAVN,not found
6,design_619_5728adc2-0aea-404f-92dd-a4575c53f550_1353_dldesign_0_cycle1_af2pred (protein) GETGEAKREGARVAARLGAAAVQLAAVDPEVAKKAQAAVGEVLEAMEAAAKDPSKVEEVKKAREKAEKALKEAEKTLA,not found
7,design_619_5728adc2-0aea-404f-92dd-a4575c53f550_1370_dldesign_0_cycle1_af2pred (protein) AAAAVAANRAAAAATAETYKAKGKAAAADPAAALAYYNAAGLYAGLAKGDPEAEFAKYKAEADALIAAAKA,not found
8,design_619_5728adc2-0aea-404f-92dd-a4575c53f550_1536_dldesign_0_cycle1_af2pred (protein) SAALEEARREFEAAVELLAEHPDLAAKVREGFELGVTDIGAGLALLTEARREALELGLEAAAREIRAGMAALLRAHL,not found
9,design_619_5728adc2-0aea-404f-92dd-a4575c53f550_1575_dldesign_0_cycle1_af2pred (protein) AAWQALEIAKKAGLALAKSAAAMPNPEDAKKAAETAKDMVTATAQAVIDAGGDKEKAKALVEEVKKAAEAGVKAAKA,not found
10,design_619_5728adc2-0aea-404f-92dd-a4575c53f550_1666_dldesign_0_cycle1_af2pred (protein) SEADAAALDELARLAGEVTGKPEEALALAEIAKQDPLALATLAAMARQARAASPEEAAQLARNAFQIMKALA,not found
11,design_619_5728adc2-0aea-404f-92dd-a4575c53f550_1668_dldesign_0_cycle1_af2pred (protein) ARAVVEAAANELAAETLRAGWQAGETGDAIAARIRAILEAGREVAEELAARNPAVTLEEARAAVRERAERLLAEAAA,not found
12,design_619_5728adc2-0aea-404f-92dd-a4575c53f550_1681_dldesign_0_cycle1_af2pred (protein) AEKAKQAAELAEVLAATAEQAPQLTPAQIAAVANTVAIGLKGLGEAKEAAELAEKAAEAAKRDKEEAVKLLREAAEALKKLAA,not found
13,design_619_5728adc2-0aea-404f-92dd-a4575c53f550_1766_dldesign_0_cycle1_af2pred (protein) ADPAALAAIQEQRDKALKEIEEAAKEAKETTEEEARKKIVDAAHTATAQLAQIGVAHPAVAAEAGQAISEILDAGKRALEEAKKNA,not found
14,design_619_5728adc2-0aea-404f-92dd-a4575c53f550_1779_dldesign_0_cycle1_af2pred (protein) SAATEIATRTAQAAIRAGEEALERAREALEGETGREEVEREVARIEAQAETLELLAEGSPEIAPTANAKAEEFRREAERLREEAE,not found
15,design_619_5728adc2-0aea-404f-92dd-a4575c53f550_1814_dldesign_0_cycle1_af2pred (protein) DEELRKEVLEKIKELEAKAKEAAADPATQGLAVFLKNTAATARRELEKDAELGLAVVEAGEEGLAYLQAS,not found
16,design_619_5728adc2-0aea-404f-92dd-a4575c53f550_1820_dldesign_0_cycle1_af2pred (protein) AEAAKRAAAEAAVKKAAELAAKADPALAKRILDAKTIAEGISAAFTAAAQLIQKDPELAAEIVKEAEKAA,not found
17,design_619_5728adc2-0aea-404f-92dd-a4575c53f550_1864_dldesign_0_cycle1_af2pred (protein) MEEEKEKKEKEKLKKAKELLKKAKEMAENVAEYSVGEILRVATEAIRLATEAAKGKLKEEGKKVADEARKVAAEAARRALALQ,not found
18,design_619_5728adc2-0aea-404f-92dd-a4575c53f550_1867_dldesign_0_cycle1_af2pred (protein) AAEKAALLAAAEATLARAQEVLAQAKKYPEVQPLAAAALGYALAAQGAVLVDPATGKAFLAKAQALLAEAEAQIKALEA,not found
19,design_619_5728adc2-0aea-404f-92dd-a4575c53f550_1912_dldesign_0_cycle1_af2pred (protein) AAQQQAQVAAAATQAVADQTIKVAEELGKYDPELAKKYKEEATKIKKQAQEAAKQGQQGLQQVNQLLSQALELLGEAAKKLREAK,not found
